In all, about 5,500 compounds went through this assay and about 2,000 (36%) were called active. Another 18% or so got no clear call; they are omitted. No stated cut-off is given here; in the data, active means normalized growth mostly below about 0.91 (no sharp cut-off); inconclusive means no clear call, values can overlap the other calls; inactive means mostly above about 0.92. Some of the results follow.
Test: chemical genetic growth profiling, strain panel (AID 1159580);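 further: tested at 20 µM; growth read once vehicle control cultures reached saturation at 30 °C; 1 = growth at the plate median or of vehicle wells; lower values mean less growth of the strain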
Conditions: growth OD

Measured: normalized growth

O=C(c1ccccc1)c1ccc2n1CCC2C(=O)O (stereo not drawn)
inactive: S. cerevisiae deletion strains, locus YKL009W, strain mrt4, active compounds read low 0.962 | S. cerevisiae deletion strains, locus YKL068W, active compounds read low 0.979 | S. cerevisiae deletion strains, locus YKL085W, strain MDH1 (second series), active compounds read low 0.99 | S. cerevisiae deletion strains, locus YKL085W, strain MDH1, active compounds read low 0.99 | S. cerevisiae deletion strains, locus YKL160W, strain elf1, active compounds read low 1.03 | S. cerevisiae deletion strains, locus YKL190W, strain CNB1, active compounds read low 0.999 | S. cerevisiae deletion strains, locus YKR001C, strain vps1, active compounds read low 0.98 | S. cerevisiae deletion strains, locus YKR026C, strain gcn3, active compounds read low 1 | S. cerevisiae deletion strains, locus YKR091W, strain srl3, active compounds read low 0.961 | S. cerevisiae deletion strains, locus YLL001W, strain dnm1, active compounds read low 1.01 | S. cerevisiae deletion strains, locus YLL026W, active compounds read low 0.999 | S. cerevisiae deletion strains, locus YLL041C, strain sdh2, active compounds read low 0.995 | S. cerevisiae deletion strains, locus YLR027C, strain aat2, active compounds read low 0.99 | S. cerevisiae deletion strains, locus YLR039C, strain RIC1, active compounds read low 1 | S. cerevisiae deletion strains, locus YLR058C, strain SHM2, active compounds read low 1 | S. cerevisiae deletion strains, locus YLR102C, strain apc9, active compounds read low 0.974 | S. cerevisiae deletion strains, locus YLR113W, strain HOG1, active compounds read low 1.01 | S. cerevisiae deletion strains, locus YLR221C, strain rsa3, active compounds read low 1.01 | S. cerevisiae deletion strains, locus YLR258W, strain gsy2, active compounds read low 0.985 | S. cerevisiae deletion strains, locus YLR262C, strain YPT6 (second series), active compounds read low 0.996 | S. cerevisiae deletion strains, locus YLR262C, strain YPT6, active compounds read low 0.965 | S. cerevisiae deletion strains, locus YLR268W, strain sec22, active compounds read low 0.97 | S. cerevisiae deletion strains, locus YLR320W, strain mms22, active compounds read low 0.966 | S. cerevisiae deletion strains, locus YLR330W, strain CHS5, active compounds read low 0.989 | S. cerevisiae deletion strains, locus YLR342W, strain FKS1 (second series), active compounds read low 0.998 | S. cerevisiae deletion strains, locus YLR342W, strain FKS1, active compounds read low 1 | S. cerevisiae deletion strains, locus YLR357W, strain rsc2, active compounds read low 1.02 | S. cerevisiae deletion strains, locus YLR370C, strain arc18, active compounds read low 1.01 | S. cerevisiae deletion strains, locus YLR371W, strain rom2, active compounds read low 0.962 | S. cerevisiae deletion strains, locus YLR384C, strain iki3, active compounds read low 0.998 | S. cerevisiae deletion strains, locus YLR418C, strain cdc73, active compounds read low 0.987 | S. cerevisiae deletion strains, locus YML016C, strain PPZ1, active compounds read low 0.998 | S. cerevisiae deletion strains, locus YML032C, strain rad52, active compounds read low 0.991 | S. cerevisiae deletion strains, locus YML120C, strain ndi1, active compounds read low 1.01 | S. cerevisiae deletion strains, locus YML124C, strain tub3, active compounds read low 0.982 | S. cerevisiae deletion strains, locus YMR058W, strain fet3, active compounds read low 0.978 | S. cerevisiae deletion strains, locus YMR078C, strain ctf18, active compounds read low 0.968 | S. cerevisiae deletion strains, locus YMR125W, strain sto1, active compounds read low 1.01 | S. cerevisiae deletion strains, locus YMR129W, active compounds read low 0.995 | S. cerevisiae deletion strains, locus YMR205C, strain PFK2, active compounds read low 1.01 | S. cerevisiae deletion strains, locus YMR223W, strain ubp8, active compounds read low 0.972 | S. cerevisiae deletion strains, locus YMR231W, strain pep5, active compounds read low 1 | S. cerevisiae deletion strains, locus YMR307W, strain GAS1, active compounds read low 0.985 | S. cerevisiae deletion strains, locus YNL067W, strain RPL9B, active compounds read low 1.02 | S. cerevisiae deletion strains, locus YNL071W, strain lat1, active compounds read low 0.977 | S. cerevisiae deletion strains, locus YNL128W, strain TEP1, active compounds read low 0.996 | S. cerevisiae deletion strains, locus YNL153C, strain GIM3, active compounds read low 0.998 | S. cerevisiae deletion strains, locus YNL175C, strain NOP13, active compounds read low 1 | S. cerevisiae deletion strains, locus YNL183C, strain NPR1, active compounds read low 0.973 | S. cerevisiae deletion strains, locus YNL197C, strain WHI3, active compounds read low 1.01 | S. cerevisiae deletion strains, locus YNL209W, strain ssb2, active compounds read low 0.985 | S. cerevisiae deletion strains, locus YNL224C, strain SQS1, active compounds read low 1.01 | S. cerevisiae deletion strains, locus YNL233W, strain BNI4, active compounds read low 1.03 | S. cerevisiae deletion strains, locus YNL248C, strain rpa49, active compounds read low 0.968 | S. cerevisiae deletion strains, locus YNL250W, strain rad50, active compounds read low 0.986 | S. cerevisiae deletion strains, locus YNL271C, strain bni1, active compounds read low 0.96 | S. cerevisiae deletion strains, locus YNL298W, strain CLA4, active compounds read low 0.969 | S. cerevisiae deletion strains, locus YNL307C, strain MCK1, active compounds read low 0.976 | S. cerevisiae deletion strains, locus YNL322C, strain KRE1 (second series), active compounds read low 0.982 | S. cerevisiae deletion strains, locus YNL322C, strain KRE1, active compounds read low 1.01 | S. cerevisiae deletion strains, locus YNR049C, strain mso1, active compounds read low 0.983 | S. cerevisiae deletion strains, locus YNR052C, strain pop2, active compounds read low 0.97 | S. cerevisiae deletion strains, locus YOL006C, strain TOP1, active compounds read low 1.05 | S. cerevisiae deletion strains, locus YOL012C, strain htz1 0.945 | S. cerevisiae deletion strains, locus YOL147C, strain pex11, active compounds read low 0.982 | S. cerevisiae deletion strains, locus YOR001W, strain rrp6, active compounds read low 1.01 | S. cerevisiae deletion strains, locus YOR061W, strain CKA2, active compounds read low 0.997 | S. cerevisiae deletion strains, locus YOR069W, strain VPS5, active compounds read low 0.994 | S. cerevisiae deletion strains, locus YOR070C, strain gyp1, active compounds read low 1 | S. cerevisiae deletion strains, locus YOR080W, strain dia2, active compounds read low 1.01 | S. cerevisiae deletion strains, locus YOR083W, strain WHI5 (second series), active compounds read low 1.03 | S. cerevisiae deletion strains, locus YOR083W, strain WHI5, active compounds read low 1.04 | S. cerevisiae deletion strains, locus YOR106W, strain vam3, active compounds read low 1.03 | S. cerevisiae deletion strains, locus YOR136W, strain idh2, active compounds read low 0.971 | S. cerevisiae deletion strains, locus YOR144C, strain elg1, active compounds read low 0.982 | S. cerevisiae deletion strains, locus YOR184W, strain ser1, active compounds read low 0.964 | S. cerevisiae deletion strains, locus YOR231W, strain MKK1, active compounds read low 1.02 | S. cerevisiae deletion strains, locus YOR265W, strain rbl2, active compounds read low 1 | S. cerevisiae deletion strains, locus YOR270C, strain vph1, active compounds read low 0.972 | S. cerevisiae deletion strains, locus YOR290C, strain snf2, active compounds read low 0.962 | S. cerevisiae deletion strains, locus YOR316C, strain cot1, active compounds read low 0.956 | S. cerevisiae deletion strains, locus YPL051W, strain arl3, active compounds read low 1.04 | S. cerevisiae deletion strains, locus YPL055C, strain LGE1, active compounds read low 1.02 | S. cerevisiae deletion strains, locus YPL078C, strain atp4, active compounds read low 1.01 | S. cerevisiae deletion strains, locus YPL106C, strain sse1, active compounds read low 0.978 | S. cerevisiae deletion strains, locus YPL240C, strain hsp82, active compounds read low 1 | S. cerevisiae deletion strains, locus YPL256C, strain CLN2, active compounds read low 1.01 | S. cerevisiae deletion strains, locus YPR119W, strain clb2, active compounds read low 0.961 | S. cerevisiae deletion strains, locus YPR141C, strain kar3, active compounds read low 0.977 | S. cerevisiae deletion strains, locus YPR163C, strain tif3, active compounds read low 0.978 | S. cerevisiae deletion strains, locus YPR167C, strain met16, active compounds read low 0.976 | S. cerevisiae deletion strains, strain wtn01, active compounds read low 0.985 | S. cerevisiae strains, strain wild type, active compounds read low 1
